Consider 19 molecules from PubChem BioAssay (NCI).

Compounds without any hit were thinned out: in the full panel of roughly 79,000, 15% have a hit. Values without a mark were called inactive. Active and inactive are the calls of the source. Cut-off read from the data, not from the text of the source: active = growth inhibition above about 70%; inactive = the rest.

Experiment [1] in a line: NCI Yeast Anticancer Drug Screen. Data for the rad50 strain (AID 155).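 Note: 0% = growth of vehicle-only cultures of the same strain.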 As to conditions: S. cerevisiae rad50 strain growth inhibition; at 50.0 µM; stronger effect = higher value. The method, boiled down:
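Cells are treated with compound, grown, and their growth is then scored against vehicle-only cultures of the same repair-deficient yeast strain.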

Experiment [2] in a line: NCI Yeast Anticancer Drug Screen. Data for the mec2-1 strain (AID 157). Conditions: S. cerevisiae mec2-1 strain, at 50.0 µM, stronger effect = higher value. The procedure, abridged:
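Growth inhibition is read against vehicle-treated controls after compound exposure of the mec2-1 yeast strain, which is defective in DNA damage repair or cell cycle control.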

A short description of experiment [3]: NCI Yeast Anticancer Drug Screen. Data for the sgs1 mgt1 strain (AID 161).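 Note: 0% = growth of cultures given vehicle only.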 As to conditions: S. cerevisiae sgs1 mgt1 strain, at 50.0 µM, stronger effect = higher value. The procedure, abridged:
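Yeast cells carrying a defined DNA-repair defect were exposed to test compounds. Growth inhibition was measured relative to vehicle-treated controls.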

Experiment [4] in a line: NCI Yeast Anticancer Drug Screen. Data for the cln2 rad14 strain (AID 165).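 Note: 0% = growth equal to vehicle treated cultures.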 As to conditions: S. cerevisiae cln2 rad14 strain, at 50.0 µM, stronger effect = higher value. The procedure, abridged:
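Growth inhibition, relative to vehicle-treated controls, is the read-out. The test organism is a yeast strain with defined genetic alterations, cln2 rad14.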

Experiment [5] is described as follows: NCI Yeast Anticancer Drug Screen. Data for the bub3 strain (AID 167). As to conditions: S. cerevisiae bub3 mutant strain, at 50.0 µM, stronger effect = higher value. The method, boiled down: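 Part of a panel of yeast mutants defective in DNA damage repair or cell cycle regulation. Each strain is grown with compound, and inhibition is calculated relative to solvent-treated cultures.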

Experiment [6] can be described thus: NCI Yeast Anticancer Drug Screen. Data for the mlh1 rad18 strain (AID 175). As to conditions: S. cerevisiae mlh1 rad18 strain growth inhibition; at 50.0 µM; stronger effect = higher value. The method, boiled down:
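Cells of a genetically altered yeast strain, deficient in DNA damage repair, were treated with compound. Their growth was then compared with that of vehicle-treated cultures to give inhibition.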

For `CC1=CC23C(COC(=O)C24CO4)C(C(=O)O)=CC3C1C` (centres undefined) (tested in a mixture with another compound), the growth inhibition in experiment [1] was 38%; in experiment [2], 29%; in experiment [3], 34.5%; in experiment [4], 33.4%; in experiment [5] it was 17.9%; in experiment [6], 30.4%.
For `ClC1=C(Cl)C2(Cl)C3C(C4(Cl)C(Cl)=C(Cl)C3(Cl)C4(Cl)Cl)C2(Cl)C1(Cl)Cl` (centres undefined), the growth inhibition in experiment [1] was -1.7%; in experiment [2], -6.05%; in experiment [3], 9%; in experiment [4], -71%; in experiment [5] it was -2.4%; in experiment [6], -11.8%.
For the molecule `O=C1NC(=O)C(c2ccsc2)C(=O)N1`, the growth inhibition is -20.6% in experiment [1]; -2.25% in experiment [2]; -30.4% in experiment [3]; -40.5% in experiment [4]; 7.5% in experiment [5]; 1.45% in experiment [6].
Take `CC1CC(C)(O)CC(C(O)CC2CC(=O)NC(=O)C2)C1=O` (centres undefined): the growth inhibition in experiment [1] was 55.9%; in experiment [2] it was 51%; in experiment [3], 48.2%; in experiment [4], 56.1%; in experiment [5] it was 67%; in experiment [6] it was 68.2%.
Turning to `COC1CC(OC2OC(CO)C(O)C(O)C2O)/C(=C\C#N)C(O)C1OC` (centres undefined), the growth inhibition in experiment [1] is 1.95%; in experiment [2], -3.05%; in experiment [3], 1.8%; in experiment [4] it was 9.25%; in experiment [5], 2.35%; in experiment [6] it was -58.2%.
Regarding `COP(=O)(Cc1ccccc1)OC`, the growth inhibition was -1% in experiment [1]; 5.15% in experiment [2]; -0.95% in experiment [3]; -43.1% in experiment [4]; 2.3% in experiment [5]; -11.8% in experiment [6].
Regarding `CCC(=O)C(c1ccccc1)(c1ccccc1)C(C)CN1CCCCCCC1` (centres undefined), the growth inhibition in experiment [1] is 30.3%; in experiment [2], 12.1%; in experiment [3], 10.8%; in experiment [4], 1.9%; in experiment [5], 10.8%; in experiment [6] it was 35.4%.
`CC(C)(C)c1ccc(OP(=O)(Oc2ccccc2)Oc2ccccc2)cc1`: the growth inhibition in experiment [1] was 15.9%; in experiment [2] it was 0.05%; in experiment [3] it was -8.15%; in experiment [4], -30.9%; in experiment [5] it was 24.1%; in experiment [6], 33.9%.
Consider `Cc1cccc2c(=O)c([Se]c3coc4c(C)cccc4c3=O)coc12`, for which the growth inhibition is -12.4% in experiment [1]; -15.2% in experiment [2]; -48.2% in experiment [3]; -5.8% in experiment [4]; -13.2% in experiment [5]; -30.1% in experiment [6].
For the molecule `CSCCC(NP(=S)(c1ccccc1)c1ccccc1)C(=O)O` (centres undefined), the growth inhibition in experiment [1] is 17.4%; in experiment [2] it was -3.1%; in experiment [3], 0%; in experiment [4], 16.9%; in experiment [5], -1.8%; in experiment [6], 9.5%.
For `COc1ccc(NC2=NCCO2)c2ccccc12`, the growth inhibition in experiment [1] was -11.9%; in experiment [2], -42.3%; in experiment [3], -31.1%; in experiment [4], -0.3%; in experiment [5] it was -13.4%; in experiment [6] it was -20.9%.
As for `O=C1C2C(C(=O)N1c1ccc(Cl)c(Cl)c1)C1(Cl)C(Cl)=C(Cl)C2(Cl)C1(Cl)Cl` (centres undefined), the growth inhibition in experiment [1] is 91.8% (active); in experiment [2], 95.2% (active); in experiment [3] it was 96.1% (active); in experiment [4] it was 86.5% (active); in experiment [5], 94.1% (active); in experiment [6] it was 95.7% (active).
`CC1OC(O[C@H]2C[C@@H](O)[C@]3(CO)[C@H]4[C@H](O)C[C@]5(C)[C@@H](C6=CC(=O)OC6)CC[C@]5(O)[C@@H]4CC[C@]3(O)C2)C(O)C(O)C1O` (some centres undefined): the growth inhibition in experiment [1] was -6.7%; in experiment [2] it was 1.15%; in experiment [3], 5.05%; in experiment [4] it was 20.9%; in experiment [5], -1.2%; in experiment [6], -47.5%.
On to `CC(C)SP(=S)(SC(C)C)SC(C)C`, for which the growth inhibition is 8% in experiment [1]; -10.1% in experiment [2]; 8.3% in experiment [3]; -20.4% in experiment [4]; 4.15% in experiment [5]; 17.1% in experiment [6].
As to `[N-]=[N+]=Nc1nc2ccccc2c(N=[N+]=[N-])c1Cl`, the growth inhibition in experiment [1] was 6.85%; in experiment [2] it was -6.7%; in experiment [3], 5.6%; in experiment [4], 31.9%; in experiment [5], 5.45%; in experiment [6] it was 9.45%.
With `O=C(O)C(F)(F)F.O=C(O)C(F)(F)F.O=C(O)C(F)(F)F.O=C(O)C(F)(F)F.[Rh].[Rh]`, the growth inhibition in experiment [1] is 26.8%; in experiment [2], 17.1%; in experiment [3], 22.1%; in experiment [4] it was 21.2%; in experiment [5] it was 21.4%; in experiment [6], 28%.
Regarding `CCOC(=O)C[CH2][Sn]([Cl])([Cl])[Cl]`, the growth inhibition is 17.4% in experiment [1]; 22.5% in experiment [2]; 21.1% in experiment [3]; 12.3% in experiment [4]; 4.3% in experiment [5]; 20.9% in experiment [6].
For `O=C(C1C(c2ccccc2)N1C1CCCCC1)C1C(c2ccccc2)N1C1CCCCC1` (centres undefined), the growth inhibition was 6% in experiment [1]; 17.9% in experiment [2]; 10.6% in experiment [3]; -5.1% in experiment [4]; -10.5% in experiment [5]; 8.7% in experiment [6].
Turning to `CN(Cc1cnc2nc(N)nc(N)c2n1)c1ccc(C(=O)NC(CCC(=O)NC(CC(P(=O)(O)O)P(=O)(O)O)C(=O)O)C(=O)O)cc1` (centres undefined), the growth inhibition in experiment [1] is -19.6%; in experiment [2], -14.6%; in experiment [3], -8.05%; in experiment [4] it was 16.6%; in experiment [5], 5.75%; in experiment [6] it was -21.9%.
